# Sampled rows, rich in hits. Any-hit rate of the full collection: about 2.6%.
# Gli-Sufu block = blocks Gli-Sufu signaling in a luciferase reporter | Sufu-KO-LIGHT fibroblasts, Gli luciferase reporter luminescence | inhibition, % at 5 µM | 0.74% of 340,000 active | AID 588413;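 active means inhibition above about 55%, limit read from the data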;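 further: 0% = DMSO-treated cells and 100% = wells with medium but no cells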
# TAG inh = triacylglycerol accumulation inhibition; H9c2 cells, Nile Red lipid (TAG) fluorescence; cells loaded with 200 µM oleic acid; inhibition, % at 12.5 µM; 0.66% of 230,000 active;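 active means pattern-corrected inhibition of lipid staining of at least 50% with the nuclear-stain viability signal not falling by more than 50%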;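 further: 0% = DMSO wells and 100% = triacsin C control wells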
# COUP-TFII inh = blocks human COUP-TFII nuclear receptor; P24468; HEK293T NGFI-A luciferase reporter, luminescence; inhibition, % at 8.6 µM; 0.7% of 370,000 active; AID 686940;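 active means inhibition above a per-plate cutoff, mean inhibition of test wells between control levels plus 3 SD, cut at about 38% in these data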;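 further: cells cotransfected with COUP-TFII expression vector driving the NGFI-A reporter; 0% = median of COUP-TF2 test wells and 100% = reporter-only cells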
# Target sequence (P24468 whole entry, looked up): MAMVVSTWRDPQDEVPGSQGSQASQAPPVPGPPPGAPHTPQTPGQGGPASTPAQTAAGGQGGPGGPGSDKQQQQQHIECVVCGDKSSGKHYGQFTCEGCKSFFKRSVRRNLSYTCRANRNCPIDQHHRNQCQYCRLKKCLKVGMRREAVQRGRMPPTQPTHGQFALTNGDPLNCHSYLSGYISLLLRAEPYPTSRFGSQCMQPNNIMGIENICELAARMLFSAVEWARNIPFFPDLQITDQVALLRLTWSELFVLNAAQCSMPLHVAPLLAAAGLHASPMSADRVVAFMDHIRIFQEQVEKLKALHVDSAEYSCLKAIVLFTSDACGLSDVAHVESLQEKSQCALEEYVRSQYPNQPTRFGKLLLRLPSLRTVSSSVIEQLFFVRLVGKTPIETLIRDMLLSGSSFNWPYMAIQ
# H9c2 protect = protects H9c2 cardiomyocytes from peroxide injury | 0.63% of 360,000 active | protection from H2O2 cell death, % at 20 µM | H2O2 injury protection, ATPLite, 2 h;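 active means compounds giving at least 50% protection of heart cells from peroxide-induced death in the single-dose screen, raw or plate-pattern-corrected value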;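 further: 0% = DMSO wells with peroxide and 100% = DMSO wells without peroxide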
# 697 NFkB inh = inhibitors of the PMA/ionomycin-induced NF-kB reporter in 697 B cells; 697 B-cell NF-kB luciferase reporter, 16 h; inhibition, % at 4 µM; 0.33% of 330,000 active; in the data active means inhibition above about 35%
# Jurkat NFkB inh = inhibitors of the PMA/ionomycin-induced NF-kB reporter in Jurkat cells; 0.53% of 330,000 active; PMA/ionomycin-induced NF-kB luciferase reporter, luminescence; AID 435003; inhibition, % at 4 µM; in the data active means inhibition above about 50%
# Gli antag conf = Gli-SUFU antagonism confirmation, single concentration; shares compounds with Gli-Sufu block; Sufu-KO-LIGHT cells, Gli luciferase reporter, luminescence; inhibition, % at 5 µM; 40% of 2,500 active; AID 602428;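 active means mean inhibition at 5 µM reaching about 45%, limit read from the data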;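 further: plate controls were DMSO-treated cells for no effect and wells lacking cells for full effect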
# Gli cytotox = cytotoxicity counter-screen for Gli-SUFU antagonists; shares compounds with Gli-Sufu block; Sufu-KO-LIGHT cells cytotoxicity, ATP luminescence; cytotoxicity, % at 5 µM; 32% of 2,500 active;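 active means mean cytotoxicity at 5 µM above about 25%, limit read from the data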;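 further: cells exposed to compound overnight for roughly 16 to 18 hours; plate controls were DMSO wells with cells for no effect and medium without cells for full effect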
# Wnt3a cs = Wnt3a reporter inhibition counter-screen; shares compounds with Gli-Sufu block; Wnt-LIGHT cells, Wnt3a-driven luciferase reporter, luminescence; inhibition, % at 6.25 µM; 20% of 2,500 active; AID 651995;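 active means mean inhibition above about 25%, limit read from the data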
# TAG conf = triacylglycerol accumulation inhibition, confirmation; shares compounds with TAG inh; H9c2 lipid accumulation, Nile Red fluorescence; cells loaded with 200 µM oleic acid; inhibition, % at 12.5 µM; 71% of 990 active;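 active means mean inhibition across replicates of 40% or more; inactive means mean inhibition below 40%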;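 further: plate controls were DMSO only wells for no effect and Triacsin C treated wells for full effect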
# Gal4-VP16 ctr = counter-screen for COUP-TFII antagonists: inhibitors of VP16 | shares compounds with COUP-TFII inh | HEK293 Gal4-VP16 luciferase reporter, luminescence | inhibition, % at 8.5 µM | 25% of 2,500 active; in the data active means inhibition above about 13%
# NR2F2 inh conf = COUP-TFII (NR2F2) inhibition, confirmation assay. shares compounds with COUP-TFII inh. HEK293 NGFI-A luciferase reporter, luminescence. inhibition, % at 8.5 µM. 45% of 2,500 active;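 active means mean inhibition over three repeats above a set limit taken from the earlier primary screen, cut at about 38% in these data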;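 further: 100% = cells given the luciferase reporter alone without the COUP-TF2 vector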
# * marks the source's active call; other numbers are inactive results; x = not tested or not shown.
SMILES,Gli-Sufu block,TAG inh,COUP-TFII inh,H9c2 protect,697 NFkB inh,Jurkat NFkB inh,Gal4-VP16 ctr,NR2F2 inh conf,others
COc1ccc2c(c1OC)CN1CCc3cc4c(cc3[C@H]1C2)OCO4,40,-22,x,-4,-17,4,x,x,
C[n+]1c2ccccc2nc2ccc(NCCO)cc21,-8,x,2,-11,-32,26,x,x,
Cc1c(P(=S)(c2ccccc2)c2ccccc2)c2ccccc2n1C,x,x,-24,x,x,x,x,x,
O=C(NCCN1CCC2(CC1)C(=O)NCN2c1ccccc1)c1ccccc1F,x,x,-6,x,x,x,x,x,
CCOC(=O)c1c(-n2c(C)cc(/C=C3\C(=O)NC(=O)N(C)C3=O)c2C)sc2c1CCCC2,14,-8,14,1,-7,-3,x,x,
Cc1cccc(C(C)c2cnc[nH]2)c1C (configuration not stated),x,x,1,x,x,x,x,x,
COc1ccccc1N1CCN(Cc2ccc(Br)s2)CC1,58*,x,-1,-3,14,3,x,x,Gli antag conf=13;Gli cytotox=5;Wnt3a cs=-16
O=C(NC(=O)N1CCC2(CC1)OCCO2)c1ccc(Cl)cc1,65*,0,3,-2,14,0,x,x,Gli antag conf=18;Gli cytotox=22;Wnt3a cs=-7
COc1ccc(C(c2nnnn2-c2ccc3c(c2)OCCO3)N2CCC3(CC2)C(=O)NCN3c2ccccc2)cc1 (configuration not stated),x,x,10,13,x,x,x,x,
COc1ccc(C(CC(=O)c2ccc3c(c2)OCO3)c2c(O)c3ccccc3oc2=O)cc1OC (configuration not stated),x,-6,-4,2,x,x,x,x,
NC(N)=N/N=C/c1ccc(N2CCOCC2)cc1,12,6,6,-6,8,49,x,x,
COc1ccc(NC2Oc3cc4c(cc3C(c3cc(OC)c(OC)c(OC)c3)C2C)OCO4)cc1 (configuration not stated),44,49,-69,2,x,x,x,x,
Nc1ccc(C2(c3ccc(N)cc3)CN3CCC2CC3)cc1,71*,0,-5,-2,4,12,x,x,Gli antag conf=17;Gli cytotox=-2;Wnt3a cs=0
Cc1cc(/C=C2\C(=O)NC(=O)N(c3ccc(Cl)cc3)C2=O)c(C)n1-c1sc2c(c1C#N)CCCC2,53,x,-1,-14,-8,-2,x,x,Gli antag conf=55*;Gli cytotox=47*;Wnt3a cs=-39
O=C1C(=O)c2ccccc2-c2ccccc21,22,120,109*,-33,15,34,96*,110*,
COc1ccc2[nH]c(C)c(CCNCc3cn(C)c4ccccc34)c2c1,38,56*,-6,-5,-25,2,x,x,TAG conf=46*
CN1CSC(=S)N(C)C1,-11,64*,22,-12,-2,5,x,x,TAG conf=64*
COC(=O)C1=C(c2ccc(OCc3ccccc3)cc2)C[C@@H]2CC[C@H]1N2C(=O)NCc1ccc(C(C)(C)C)cc1,x,70*,4,-17,x,x,x,x,TAG conf=75*
CCCCCCC(C)(C)c1ccc([C@@H]2C[C@H](O)CC[C@H]2CCCO)c(O)c1,-2,106*,5,-32,-6,7,x,x,TAG conf=116*
COc1ccc2c(c1)NP(=S)(c1ccccc1)N2C (configuration not stated),-5,-12,-40,-8,x,x,x,x,
COc1cccc(-c2ccc3c(c2)C2c4cnnn4-c4ccccc4C(=O)N2CC3)c1 (configuration not stated),x,x,9,x,x,x,x,x,
O=C(Nc1ccc(OC(=O)N2CCCC2)cc1)N1CCOCC1,2,x,5,1,-11,-10,x,x,
CC(C)(O)/C=C/C(=O)C(C)(O)C1C(O)CC2(C)C3CC=C4C(C=C(O)C(=O)C4(C)C)C3(C)C(=O)CC12C (configuration not stated),89*,8,44*,-1,x,x,61*,65*,
CN1C(=O)C(=Cc2ccccc2Oc2ccc(Cl)cc2)C(=O)N(C)C1=O,52,-22,17,2,11,1,x,x,Gli antag conf=27;Gli cytotox=5;Wnt3a cs=10
CN(C)CCN(CC1CCCN(Cc2ccccc2F)C1)C(=O)Cc1ccccc1F (configuration not stated),x,10,10,4,x,x,x,x,
SMILES,Gli-Sufu block,TAG inh,COUP-TFII inh,H9c2 protect,697 NFkB inh,Jurkat NFkB inh,Gal4-VP16 ctr,NR2F2 inh conf,others
Brc1ccc(-[n+]2c(-c3ccccc3)cc(-c3ccccc3)cc2-c2ccccc2)cc1,56*,-22,37,-9,-37,41,x,x,Gli antag conf=79*;Gli cytotox=8;Wnt3a cs=6
COc1ccc(C2=CC(c3ccc4c(c3)OCO4)c3c(c4ccccc4oc3=O)O2)cc1OC (configuration not stated),39,61*,-17,3,x,x,x,x,TAG conf=60*
COc1ccc2c(c1)C(NC(C)=O)CCc1cc(OC)c(OC)c(OC)c1-2 (configuration not stated),50,45,-79,3,x,x,x,x,Gli antag conf=50*;Gli cytotox=64*;Wnt3a cs=3
CC(C)OC(=O)C1C(c2ccc(I)cc2)CC2CCC1N2C (configuration not stated),x,x,-2,x,x,x,x,x,
COc1ccc(CC(=O)N(CCN(C)C)CC2CCCN(Cc3ccccc3F)C2)cc1 (configuration not stated),50,x,-5,13,2,-10,x,x,Gli antag conf=29;Gli cytotox=11;Wnt3a cs=-2
Cc1ccc2c(c1)Oc1ccccc1N=C2,x,0,-4,2,x,x,x,x,
CNP1(NC)=NC(C(F)(F)F)=NC(C(F)(F)F)=N1,56*,x,5,1,-22,-43,x,x,Gli antag conf=11;Gli cytotox=6;Wnt3a cs=-6
N#Cc1cn(C2OC(CO)C(O)C2O)c2ncnc(N)c12 (configuration not stated),81*,90*,47*,5,x,x,-8,2,Gli antag conf=98*;Gli cytotox=97*;Wnt3a cs=-53
CN1/C(=C\C=Nc2ccccc2)C(C)(C)c2ccccc21,59*,-72,9,-34,-60,3,x,x,Gli antag conf=59*;Gli cytotox=27*;Wnt3a cs=7
CC1CCOC(=O)C=CC=CC(=O)OC2CC3OC4C5OC5(C)C(O)CC4(COC(=O)C1O)C2(C)C31CO1 (configuration not stated),91*,113,92*,17,x,x,23*,89*,Gli antag conf=93*;Gli cytotox=77*;Wnt3a cs=103*

# Source: PubChem
